Compounds with a hit are over-represented: about 2.5% of the library has one in this group of screens.
aSyn rescue = rescues yeast growth from alpha-synuclein toxicity; Yeast expressing alpha-synuclein, growth rescue, BacTiter-Glo, 24 h; Potency, µM (top dose mostly 46.1 µM), hits mostly activators; hit rate 0.14% among 370,000; note: nearly all actives have a fitted effect of over 65% in size
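Rescue of yeast growth: cells expressing toxic alpha-synuclein, induced in galactose at OD600 0.02, incubated with compound 24 h at 30 C. ATP luminescence quantified growth; inhibitors of toxicity appear as activators.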
TDP43 rescue = rescues yeast growth from TDP-43 toxicity | TDP-43 expressing yeast growth rescue, BacTiter-Glo, 24 h | Potency, µM (titrated, usually from 46.1 µM), usual class: activators | hit rate 1.8% among 410,000; note: nearly all actives have a fitted effect of over 50% in size
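Yeast expressing TDP-43 (pregrown in raffinose, seeded at OD600=0.02 in galactose medium) exposed to compounds 24 hr at 30 deg C. Growth read by BacTiter-Glo luminescence; rescue of toxicity appears as increased signal.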
CCT modulator = cytosolic chaperonin activity modulation; purified chaperonin ATPase assay, HTRF ADP detection, 30 min; activity change, % (no concentration beside the values), hits read low; hit rate 0.3% among 360,000; in the data active = activity change below about -30%
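Enzyme 40 or 20 nM (batch-dependent) in Tris pH 7.4/KCl/MgCl2/DTT; cpd 76 uM single point; ATP 10 uM; 30 min 37 °C; Transcreener ADP HTRF detection, 30 min RT; ratio 665/615.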
pAkt inh = Akt phosphorylation inhibition. Neuro2A IGF-stimulated pAkt S473 HTRF, 20 min; hits give low values. activity change, % for hits at 50 µM. hit rate 0.32% among 360,000; in the data active = activity change below about -80%; inconclusive = mostly about -51% to -80%
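Neuro2A cells (4,500/well, DMEM with 0.5% FBS) were treated with compound at a single 50 µM final concentration, stimulated with 6 nM IGF for 20 min at 37 °C, and lysed. Phospho-Akt Ser473 was read by HTRF as 665/615 ratio ×10^4.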
Anesthetic bind = candidate novel general anesthetic via apoferritin binding; P02791; apoferritin/1-aminoanthracene competitive binding, fluorescence; Potency, µM (series often up to 77.5 µM), most hits filed as inhibitors; hit rate 0.074% among 350,000; AID 485281; note: nearly all actives have a fitted effect of over 20% in size
Target sequence (P02791 2-175 limits assumed): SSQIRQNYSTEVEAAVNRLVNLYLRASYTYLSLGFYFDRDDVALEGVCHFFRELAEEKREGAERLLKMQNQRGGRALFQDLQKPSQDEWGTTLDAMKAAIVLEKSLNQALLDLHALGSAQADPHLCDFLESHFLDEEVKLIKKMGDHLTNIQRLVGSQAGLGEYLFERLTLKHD
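In PBS, apoferritin at 10 uM is loaded with 1-AMA from a 50% saturated solution. After 10 min of compound exposure at ambient temperature, reduced 535 nm fluorescence indicates probe displacement.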
Mito fusion act = mitochondrial division inhibition or fusion activation | AID 485298 | hit rate 0.23% among 320,000 | Potency, µM (top dose mostly 46.1 µM), most hits filed as activators | S. cerevisiae fusion-defective mutant growth rescue, CellTiterGlo 48 h; note: nearly all actives have a fitted effect of over 45% in size
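Temperature-sensitive fusion-defective S. cerevisiae (e.g. fzo1-1, mgm1-5) were grown with compound in YPEG medium (3% ethanol, 3% glycerol) for 48 hours at 37C. Growth rescue was measured as viability by CellTiterGlo luminescence after 10 minutes at ambient.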
Numbers stand for hits; 0 = inactive; ? = inconclusive; - = no result given. Unless noted, calls come from the whole dose curve; as a rule, active = well fitted curve in the direction sought with a large enough effect; inconclusive = small, poorly fitted or top-dose-only effect, or another doubt; inactive = no such curve, though single readings can be large; an effect the other way counts as inactive or inconclusive.

SMILES | aSyn rescue | TDP43 rescue | CCT modulator | pAkt inh | Anesthetic bind | Mito fusion act
CCCNC(=O)NC(=O)COc1c(F)c(F)cc(F)c1F | 0 | 0 | 0 | -102% | 0 | 0
Cc1nc2c(C)c(C)c(C)c(C)c2nc1C | 0 | 0 | 0 | 0 | 0 | 0
Cc1nn2c(-c3ccc(F)cc3)ccnc2c1Br | 0 | 0 | 0 | 0 | 0 | 0
CCOc1[nH]c(/N=C/c2ccc(OC)cc2)c(C#N)c1C#N | 0 | - | - | - | - | -
CC(C)(C)c1ccc(C(=O)C[n+]2ccccc2Cl)cc1 | 0 | - | - | - | - | -
Nc1ccc2nc(-c3cccc(-c4nc5ccc(N)cc5[nH]4)c3)[nH]c2c1 | 0 | 14µM | 0 | 0 | 0 | 0
COc1cccc(C(NC(C)=O)c2nc(-c3cccs3)cs2)c1 (centres undefined) | 0 | ? | 0 | 0 | - | -
Cc1cc(C)n2nc(SCC(=O)N3CCc4ccccc43)nc2n1 | 0 | 0 | 0 | 0 | 0 | 35.5µM
CCOC(=O)C1=C(C)NC(C)=C(C(=O)OC)C1c1cccc([N+](=O)[O-])c1 (centres undefined) | 0 | 35µM | 0 | 0 | ? | 0
COc1cccc(Cn2c(C(C)n3c(-c4cnccn4)nc4ccccc43)nc3ccccc32)c1 (centres undefined) | ? | 14µM | - | 0 | - | -
COc1cccc(Nc2nc(N)c([N+](=O)[O-])c(NCc3ccccc3)n2)c1 | 0 | 25.1µM | 0 | 0 | 0 | ?
N#Cc1c(NC(=O)CSc2ncccn2)oc(-c2ccccc2)c1-c1ccccc1 | 0 | 0 | 0 | 0 | - | -
Cc1[nH]nc2c1C(=O)CC(C)(C)C2 | 0 | 0 | 0 | -110.2% | 0 | 0
CCOC(=O)Cc1csc(NC(=O)COc2ccccc2OCC)n1 | - | 11µM | 0 | - | 0 | 0
Cc1c(C(=O)N2CCN(Cc3ccc4c(c3)OCO4)CC2)sc2ncnc(N3CCN(c4ccccc4F)CC3)c12 | 0 | 0 | -74 | - | 0 | 0
CCOC(=O)c1ccc(N2C(=O)Cc3cc(OCC)c(OCC)cc3C2c2ccccc2)cc1 (centres undefined) | - | 0 | - | - | 0 | -
Cc1c(C(C)(C)O)[nH]c2cc(C(F)(F)F)ccc12 | 0 | ? | 0 | 0 | ? | 0
Cc1ccc(S(=O)(=O)NCC(=O)NCc2cc(=O)n(C)c(=O)n2C)cc1 | 0 | 0 | 0 | 0 | 0 | 0
COc1ccc(C(=O)Nc2cc3c(cc2N2CCCCC2)n(C)c(=O)n3C)cc1OC | 0 | 0 | 0 | 0 | 0 | 13µM
COc1cccc(-c2coc3cc4oc(=O)c(CCC(=O)O)c(C)c4cc23)c1 | 0 | 0 | 0 | 0 | 0 | 22.4µM
CC12CCC(C/C1=N\OC(=O)c1ccc(F)cc1)C2(C)C (centres undefined) | 0 | ? | 0 | -96% | 0 | 0
CC(C)(C)NC(=O)C(c1cccs1)N(CC1CCCO1)C(=O)Cn1nnc(-c2cccs2)n1 (centres undefined) | 0 | 0 | 0 | - | ? | 7.08µM
COc1ccc(-c2nn3c(C4CCCCC4)nnc3s2)cc1OC | 0 | 20µM | 0 | 0 | 0 | ?
Cc1cccc(C(P(=O)(c2ccccc2)c2ccccc2)P(=O)(c2ccccc2)c2ccccc2)n1 | 0 | 0 | 0 | 0 | 0 | 0
CCOC(=O)c1noc2ncnc(Nc3cc(Cl)c(OC)cc3OC)c12 | - | 0 | - | - | 0 | -
SMILES | aSyn rescue | TDP43 rescue | CCT modulator | pAkt inh | Anesthetic bind | Mito fusion act
CC(=O)N1N=C(c2cccc(Cl)c2)OC1c1cccc([N+](=O)[O-])c1 (centres undefined) | 0 | 15.8µM | 0 | 0 | 0 | 0
O=C1C=C(c2ccccc2)C[C@@H](c2ccc(Cl)cc2)C1 | 0 | 20µM | 0 | 0 | - | ?
O=C1COc2ccccc2N1Cc1ccc(Cl)cc1 | 0 | 20µM | 0 | 0 | 0 | 0
COc1ccc(-n2nnnc2-c2cccc(OC)c2)cc1 | 0 | 13µM | 0 | 0 | 0 | 0
O=C(O)c1cc(N2C(=O)C3CC=CCC3C2=O)ccc1NCc1cccnc1 (centres undefined) | 0 | 0 | 0 | -116% | 0 | 0
COc1ccc(C2C=C3CNS(=O)(=O)C3CC2OC(=O)c2cccc(C)c2)cc1 (centres undefined) | - | - | - | - | 0 | -
CC1(C(=O)NS(=O)(=O)c2ccc(Cl)cc2)CCN1C(=O)C1(c2ccc(Cl)cc2)CCC1 (centres undefined) | 0 | 20µM | 0 | 0 | - | -
CC(/C=N/NC(=O)c1cc(C(C)C)[nH]n1)=C\c1ccccc1 | 4µM | 0 | 0 | 0 | 0 | 0
N.N.O=C(O)C1(C(=O)O)CCC1.[Pt+2] | - | - | - | - | - | 0
Cc1c(CCC(=O)O)c(=O)oc2cc3oc4c(c3cc12)CCCC4 | ? | 0 | 0 | 0 | 0 | 0

Screens from PubChem BioAssay.
